Results on 19 molecules are retold here after PubChem BioAssay (NCATS).

Records with an inconclusive call do not appear. The source made the active and inactive calls. Unless noted, the call rests on the fitted dose curve; in most records, active means well fitted curve in the direction sought with a large enough effect; inconclusive means small, poorly fitted or top-dose-only effect, or another doubt; inactive means no such curve, though single readings can be large; an effect the other way counts as inactive or inconclusive.

The nature of experiment [1]: qHTS to identify inhibitors of the type 1 interferon - major histocompatibility complex class I in skeletal muscle: primary screen against the NCATS Mechanism Interrogation Plate v5.0 (MIPE) Libary (AID 1347411). Further: nearly all actives have a fitted effect of over 65% in size. Further: potency means the concentration at half of the fitted maximal effect. A digest of the protocol:
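Immortalized human C25cl48 myoblasts with HiBit knocked into endogenous HLA-B*08:01 were stimulated with 4.0 ng/ml IFN-beta and exposed to compounds (11-point 1:3 titration, top 46 uM final) for 24 hrs at 37 C; HiBiT lytic luminescence measured.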

Experiment [2] in a line: Primary qHTS for inhibitors of nuclear receptor binding SET domain protein 2 (NSD2) in an isogenic RCH-ACV NSD2 p.E1099K mutant (9B) (AID 1645876). Further: nearly all actives have a fitted effect of over 70% in size. Further: potency means the concentration at half of the fitted maximal effect. For orientation: qHTS replaces the single test concentration by a dilution series.
Experiment [3] can be described thus: Primary qHTS for inhibitors of nuclear receptor binding SET domain protein 2 (NSD2) in an RCH-ACV wild type WT cells (2C) (AID 1645877). Further: nearly all actives have a fitted effect of over 70% in size. Further: potency means the concentration at half of the fitted maximal effect.
A short description of experiment [4]: qHTS drug screen for cell cycle checkpoint inhibitors in PARPi-resistant BRCA-mutant ovarian cancer cell lines. (AID 1963452; calls by dose curve; further: potency means the concentration at half of the fitted maximal effect). The following applies: PEO1/OlaR viability, CellTiter-Glo luminescence, 96 h; for Z-AUC: stronger effect = lower value. In a few lines: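 PEO1, PEO4 and PEO1/OlaR ovarian cancer cells, 600 per well, exposed 96 h at 37C to a dilution series. Viability read by CellTiter-Glo luminescence, normalized to DMSO and empty wells; activity summarized as Z-AUC.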

In experiment [5] the target is Glutathione peroxidase 1 (Homo sapiens) (UniProt P07203). The experiment is described as follows: Primary qHTS Assay for Inhibitors of Recombinant Selenoprotein Glutathione Peroxidase 1 (GPX1) (AID 1845191). Further: nearly all actives have a fitted effect of over 65% in size. Further: potency means the concentration at half of the fitted maximal effect. On activity, negative = inhibition: on the % scale 0 is the no-effect control and ±100 the full control effect. A digest of the protocol: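 GR-coupled assay: compounds preincubated 30 min at room temperature with GPX1, then reaction started with CHP; final 10 nM GPX1, 1 mM GSH, 0.5 mM CHP, 0.5 mM NADPH, 100 nM GR, 0.01% BSA, pH 7.5 Tris buffer. NADPH fluorescence (340/450 nm) read at 0 and 15 min.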

In experiment [6] the target is Phospholipid hydroperoxide glutathione peroxidase GPX4 (Homo sapiens) (UniProt P36969). The experiment is described as follows: Primary qHTS Assay for Inhibitors of Recombinant Selenoprotein Glutathione Peroxidase 4 (GPX4) (AID 1845192). Further: nearly all actives have a fitted effect of over 65% in size. The following applies: outcome: dose series up to 50 µM unless noted. In a few lines:
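GR-coupled assay: recombinant GPX4 preincubated 30 min with compound at room temperature; final 200 nM GPX4, 1 mM GSH, 0.5 mM cumene hydroperoxide, 0.5 mM NADPH, 100 nM GR, 0.01% BSA, pH 7.5 Tris. NADPH fluorescence (340/450 nm) read at 0 and 15 min.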

Experiment [7] in a line: qHTS Assay for Identifying Gametocytocidal Compounds (AID 743244).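 Further: on the % scale 0 is the no-effect control and ±100 the full control effect; actives lower the fluorescent signal which means gametocytes are killed.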 The following applies: P. falciparum 3D7 stage III-V gametocytes, alamarBlue, 72 h; stronger effect = lower value. In a few lines:
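Using 20,000 stage III–V 3D7 gametocytes per well, compounds were incubated 72 h under 37 °C/5% CO2. Viability was then assessed by 24 h alamarBlue reduction, measured fluorometrically at 525/598 nm.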

Setting [8] is: measured here: PEO1 parental Z-AUC.

Chain of Phospholipid hydroperoxide glutathione peroxidase GPX4 (Homo sapiens) (P36969 whole entry, looked up): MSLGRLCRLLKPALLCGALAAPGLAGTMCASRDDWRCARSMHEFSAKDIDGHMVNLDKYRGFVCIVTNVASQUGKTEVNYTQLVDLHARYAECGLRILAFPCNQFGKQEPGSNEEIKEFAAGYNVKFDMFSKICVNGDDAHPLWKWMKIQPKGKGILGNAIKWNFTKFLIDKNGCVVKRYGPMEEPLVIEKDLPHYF
Chain of Glutathione peroxidase 1 (Homo sapiens) (P07203 whole entry, looked up): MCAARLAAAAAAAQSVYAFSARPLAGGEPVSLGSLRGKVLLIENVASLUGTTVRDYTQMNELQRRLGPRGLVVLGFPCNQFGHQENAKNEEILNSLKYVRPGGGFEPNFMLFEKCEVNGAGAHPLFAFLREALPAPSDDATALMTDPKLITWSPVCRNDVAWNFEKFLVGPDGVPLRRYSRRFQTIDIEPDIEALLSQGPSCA

Turning to `CCN1C(=O)CNc2ncc(-c3ccc(-c4ncn[nH]4)nc3C)nc21`, the results for the Potency in experiment [1], in experiment [2] and in experiment [3] were 2940 nM (active), 833 nM (active) and 742 nM (active), respectively. Moreover, the Z-AUC in experiment [4] is 0.377 (inactive); in experiment [4] (setting [8]) it was 0.759; in experiment [4] (measured here: PEO4 Z-AUC) it was 0.275.
`CONC(=O)Nc1ccc(-c2sc3c(c2CN(C)C)c(=O)n(-c2ccc(OC)nn2)c(=O)n3Cc2c(F)cccc2F)cc1`: the Potency entry in experiment [1], in experiment [2], in experiment [5] and in experiment [6] was “inactive” in each case. Also, the Z-AUC in experiment [4] is 0.387 (inactive); in experiment [4] (setting [8]), 0.895; in experiment [4] (measured here: PEO4 Z-AUC), 0.818.
As for `CN1[C@@H]2CCC[C@H]1CC(NC(=O)c1nn(C)c3ccccc13)C2` (stereo not given in full), in experiment [7], the max response was 3.13% (inactive). For the same molecule, the Potency entry in experiment [1], in experiment [2] and in experiment [3] was “inactive” throughout.
Consider `COc1cc(OC)c(/C=C/S(=O)(=O)Cc2ccc(OC)c(OP(=O)(O)O)c2)c(OC)c1`, for which the Potency entry in experiment [1], in experiment [5] and in experiment [6] was “inactive” in each case. The Potency in experiment [2] was 37.2 nM (active); in experiment [4], 49 nM (active). Besides, the figures for the Z-AUC in experiment [4] (setting [8]) and in experiment [4] (measured here: PEO4 Z-AUC) were -2.04 and -2.09, respectively.
For the molecule `COc1ccc(S(=O)(=O)N[C@@H](CNc2nc(C)nc(N3CCC(c4ccc5c(n4)NCCC5)CC3)c2C)C(=O)O)cc1`, the Potency entry in experiment [1], in experiment [2], in experiment [5] and in experiment [6] was “inactive” throughout. For the same molecule, the Potency in experiment [4] was 61.6 nM (active). The Z-AUC is -1.54 in experiment [4] (setting [8]) and -1.12 in experiment [4] (measured here: PEO4 Z-AUC).
With `CCN(CC)C(=O)Cc1csc(NS(=O)(=O)c2cccc(Cl)c2C)n1`, the Potency entry in experiment [1], in experiment [2], in experiment [5] and in experiment [6] was “inactive” each time. In addition, the Z-AUC in experiment [4] was 0.874 (inactive); in experiment [4] (setting [8]), 0.835; in experiment [4] (measured here: PEO4 Z-AUC) it was 0.952.
Take `COc1ccc2c(c1)C(c1ccc(F)cc1)=C(CN1CCCC1)CO2`: the Potency entry in experiment [1], in experiment [2] and in experiment [5] was “inactive” in each case. Moreover, the Z-AUC was -0.385 (inactive) in experiment [4], 0.0924 in experiment [4] (setting [8]) and 0.0293 in experiment [4] (measured here: PEO4 Z-AUC).
For `O=C(O)/C(S)=C/c1ccc(I)cc1`, the Potency entry in experiment [1], in experiment [2] and in experiment [5] was “inactive” in each case. Besides, the Z-AUC in experiment [4] is 0.452 (inactive); in experiment [4] (setting [8]) it was 0.731; in experiment [4] (measured here: PEO4 Z-AUC), 0.789.
For the molecule `O=C(NO)c1cnc(N2C[C@H]3C[C@@H]2CN3c2cc(C(F)(F)F)ccn2)nc1`, the results for the Potency in experiment [1] and in experiment [2] were 4660 nM (active) and 2950 nM (active), respectively. Moreover, the Potency result in experiment [5] and in experiment [6] was “inactive” in each case. For the same molecule, the results for the Z-AUC in experiment [4], in experiment [4] (setting [8]) and in experiment [4] (measured here: PEO4 Z-AUC) were -1 (inactive), -1.23 and -1.32, respectively.
As for `CC[C@@]1(O)C(=O)OCc2c1cc1n(c2=O)Cc2c-1nc1ccccc1c2CCNC(C)C`, the Potency in experiment [1] was 739 nM (active); in experiment [2] it was 4.2 nM (active); in experiment [4], 17.4 nM (active). In experiment [5], the activity, negative = inhibition is -16.5% [at 4.49 µM] (inactive). Further, the Z-AUC in experiment [4] (setting [8]) is -2.94; in experiment [4] (measured here: PEO4 Z-AUC), -1.65.
In the case of `O=C(/C=C\n1cnc(-c2cc(C(F)(F)F)cc(C(F)(F)F)c2)n1)NNc1ccccn1`, the Potency in experiment [1] was 2340 nM (active); in experiment [2], 3720 nM (active). The Potency entry in experiment [5] and in experiment [6] was “inactive” in each case. Besides, the Z-AUC in experiment [4] was -0.821 (inactive); in experiment [4] (setting [8]), -1.43; in experiment [4] (measured here: PEO4 Z-AUC) it was -1.79.
Take `Nc1nc(N)c2nc(-c3cccc(Cl)c3)c(N)nc2n1`: in experiment [1], the Potency entry was “inactive”. Besides, the Potency in experiment [2] was 1050 nM (active); in experiment [5], 4090 nM (active). The Z-AUC is -0.747 (inactive) in experiment [4], -0.162 in experiment [4] (setting [8]) and -0.371 in experiment [4] (measured here: PEO4 Z-AUC).
On to `CCOc1ccc(-n2c([C@@H](C)N(Cc3cccnc3)C(=O)Cc3ccc(F)c(C(F)(F)F)c3)nc3ncccc3c2=O)cc1`, for which the Potency entry in experiment [1], in experiment [5] and in experiment [6] was “inactive” each time. Further, the Potency in experiment [3] was 18600 nM (active). The Z-AUC in experiment [4] was 1.64 (inactive); in experiment [4] (setting [8]), 1.42; in experiment [4] (measured here: PEO4 Z-AUC) it was 1.34.
Take `C=CC(=O)N[C@H]1CCOC[C@H]1Nc1ncc2cc(-c3c(Cl)c(OC)cc(OC)c3Cl)ccc2n1`: the Potency entry in experiment [1], in experiment [5] and in experiment [6] was “inactive” in each case. Also, the Z-AUC in experiment [4] is 1.21 (inactive); in experiment [4] (setting [8]) it was 0.408; in experiment [4] (measured here: PEO4 Z-AUC) it was 0.57.
In the case of `OCCOc1ccc(/C(=C(/CCCl)c2ccccc2)c2ccccc2)cc1`, the Potency entry in experiment [1], in experiment [5] and in experiment [6] was “inactive” each time. In addition, the results for the Z-AUC in experiment [4], in experiment [4] (setting [8]) and in experiment [4] (measured here: PEO4 Z-AUC) were -0.111 (inactive), 0.225 and 0.557, respectively.
Take `Nc1cc(COc2c(Cl)cc(C[C@H](N)C(=O)O)cc2Cl)c2oc(-c3ccccc3)nc2c1`: the Potency result in experiment [1], in experiment [5] and in experiment [6] was “inactive” in each case. For the same molecule, the Z-AUC was -1.13 (inactive) in experiment [4], -0.255 in experiment [4] (setting [8]) and -0.878 in experiment [4] (measured here: PEO4 Z-AUC).
With `CCCN(CCC)C(=O)C1=Cc2ccc(-c3ccc(C(=O)N4CCCC4)cc3)cc2N=C(N)C1`, the Potency result in experiment [1] and in experiment [5] was “inactive” in each case. Also, the Potency in experiment [3] is 18600 nM (active). Also, the Z-AUC in experiment [4] is 0.263 (inactive); in experiment [4] (setting [8]), -0.15; in experiment [4] (measured here: PEO4 Z-AUC) it was -0.0193.
In the case of `CCC(=O)OCC(=O)C1(OC(=O)CC)C(C)CC2C3CCC4=CC(=O)C=CC4(C)C3(F)C(O)CC21C` (stereo not given), the Potency result in experiment [1], in experiment [5] and in experiment [6] was “inactive” in each case. Also, the Z-AUC in experiment [4] is 0.365 (inactive); in experiment [4] (setting [8]), 0.623; in experiment [4] (measured here: PEO4 Z-AUC) it was -0.145.
In the case of `COc1cc(-c2cn(C)c(=O)c3cnccc23)c(OC)cc1CN(C)C`, the Potency result in experiment [1], in experiment [5] and in experiment [6] was “inactive” each time. The Potency in experiment [3] was 8330 nM (active). Besides, the Z-AUC in experiment [4] is -0.443 (inactive); in experiment [4] (setting [8]), -0.655; in experiment [4] (measured here: PEO4 Z-AUC), -0.662.
